Measurements as given in the supplement of paper PMC10849652.
Targets with a hit are over-represented here; the source holds about 7,900 in all. About 0.6% of all pairs of compound and target were hits.

How the values were obtained:
Experiment in all cases: log2 fold change, soluble protein after heating vs DMSO (PISA); higher = thermal stabilisation; K562 cells, 10 uM, 30 min; active = over 0.2 and 3.5 SD of the protein, either way, in both replicates (recomputed)
[1] = compound: CC[C@@H]1C(=O)N(C)c2cnc(Nc3ccc(C(=O)NC4CCN(C)CC4)cc3OC)nc2N1C1CCCC1
Outline: (§1)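 K562 cells at 2×10^6 cells/mL were given 10 μM compound for 30 min. Aliquots then went through 3 min of heating across 48°C-58°C, were pooled, and were extracted in PBS with 0.5% NP-40 at 4°C, and the supernatant after 21,000xg for 90 min was quantified by TMTpro 16plex LC-MS/MS with channel sums equalised. Thermal stability relative to control samples, from duplicates, is given as log2 fold change.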

volasertib = compound: CC[C@@H]1C(=O)N(C)c2cnc(Nc3ccc(C(=O)N[C@H]4CC[C@H](N5CCN(CC6CC6)CC5)CC4)cc3OC)nc2N1C(C)C [volasertib]
Outline: as §1

[2] = compound: CC[C@H](C)N1C=C(C2=C(C=C(C=C21)C3=CN=C(C=C3)N4CCNCC4)C(=O)NCC5=C(C=C(NC5=O)C)C)C
Outline: as §1

epoxomicin = compound: CC[C@H](C)[C@@H](C(=O)N[C@@H]([C@@H](C)O)C(=O)N[C@@H](CC(C)C)C(=O)[C@]1(CO1)C)NC(=O)[C@H]([C@@H](C)CC)N(C)C(=O)C [epoxomicin]
Outline: as §1

[3] = compound: CCn1c(C(=O)N(C2CC2)C2CC2)cc2c3c(ncn3C)c(Nc3cc(C)n(C)n3)nc21
Outline: as §1

[4] = compound: CCn1cc(-c2ccnc3[nH]c(-c4cccc(CN(C)C)c4)cc23)c(-c2ccc(NC(=O)N(C)C)cc2)n1
Outline: as §1

[5] = compound: CN(C)CC(=O)Nc1ccc2[nH]c(=O)c3ccccc3c2c1
Outline: as §1

rosiglitazone = compound: CN(CCOC1=CC=C(C=C1)C[C@H]2C(=O)NC(=O)S2)C3=CC=CC=N3 (racemic) [rosiglitazone]
Outline: as §1

[6] = compound: CN1C2=C(C3=C1C(=O)N(N=C3)CC4=CC(=CC=C4)N)SC(=C2)S(=O)C
Outline: as §1

[7] = compound: CN1CCC(CNc2ccc3ncc(-c4cccc(OC(F)(F)F)c4)n3n2)CC1
Outline: as §1

saracatinib = compound: CN1CCN(CCOc2cc(OC3CCOCC3)c3c(Nc4c(Cl)ccc5c4OCO5)ncnc3c2)CC1 [saracatinib]
Outline: as §1

sotrastaurin = compound: CN1CCN(c2nc(C3=C(c4c[nH]c5ccccc45)C(=O)NC3=O)c3ccccc3n2)CC1 [sotrastaurin]
Outline: as §1

alvocidib = compound: CN1CC[C@H](c2c(O)cc(O)c3c(=O)cc(-c4ccccc4Cl)oc23)[C@H](O)C1 [alvocidib]
Outline: as §1

Tubastatin A = compound: CN1CCc2c(c3ccccc3n2Cc2ccc(C(=O)NO)cc2)C1 [Tubastatin A]
Outline: as §1

[8] = compound: CNC(=O)C1=CC=CC=C1NC2=NC(=NC=C2Cl)NC3=C(C=C(C=C3)N4CCOCC4)OC
Outline: as §1

defactinib = compound: CNC(=O)c1ccc(Nc2ncc(C(F)(F)F)c(NCc3nccnc3N(C)S(C)(=O)=O)n2)cc1 [defactinib]
Outline: as §1

rucaparib = compound: CNCc1ccc(-c2[nH]c3cc(F)cc4c3c2CCNC4=O)cc1 [rucaparib]
Outline: as §1

[9] = compound: CNc1nc(-c2ccc3c(N)n[nH]c3c2)cc(N2C[C@@H](C(=O)NC3CCCCC3)CC[C@H]2C)n1
Outline: as §1

encorafenib = compound: COC(=O)N[C@@H](C)CNc1nccc(-c2cn(C(C)C)nc2-c2cc(Cl)cc(NS(C)(=O)=O)c2F)n1 [encorafenib]
Outline: as §1

[10] = compound: COC(=O)[C@H](CCSC)NC(=O)C1=C(C=C(C=C1)NC[C@H](CS)N)C2=CC=CC=C2
Outline: as §1

Measured: log2 fold change

ATIC (UniProt P31939)
Sequence of UniProt P31939 (P31939 whole entry, looked up): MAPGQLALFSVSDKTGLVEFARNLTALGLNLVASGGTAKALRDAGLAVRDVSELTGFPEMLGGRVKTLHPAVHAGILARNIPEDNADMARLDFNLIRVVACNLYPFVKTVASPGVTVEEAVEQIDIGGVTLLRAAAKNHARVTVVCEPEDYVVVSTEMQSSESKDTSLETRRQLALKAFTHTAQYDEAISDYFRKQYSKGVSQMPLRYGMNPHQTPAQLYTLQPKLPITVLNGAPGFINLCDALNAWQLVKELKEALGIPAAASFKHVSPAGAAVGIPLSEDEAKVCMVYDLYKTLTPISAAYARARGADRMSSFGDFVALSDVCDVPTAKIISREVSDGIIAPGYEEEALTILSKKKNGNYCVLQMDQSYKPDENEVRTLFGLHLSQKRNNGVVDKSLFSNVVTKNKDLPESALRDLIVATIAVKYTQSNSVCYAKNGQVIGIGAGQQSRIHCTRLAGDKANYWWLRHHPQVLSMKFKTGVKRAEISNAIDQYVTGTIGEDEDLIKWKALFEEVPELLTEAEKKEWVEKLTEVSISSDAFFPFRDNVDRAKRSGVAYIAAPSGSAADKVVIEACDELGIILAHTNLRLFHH
inactive: [1] -0.032 | volasertib 0.021 | [2] 0.029 | epoxomicin 0.04 | [3] -0.011 | [4] -0.016 | [5] 0.023 | rosiglitazone -0.012 | [6] -0.123 | [7] 0.029 | saracatinib -0.013 | sotrastaurin -0.001 | alvocidib -0.064 | Tubastatin A 0.008 | [8] 0.087 | defactinib -0.059 | rucaparib -0.05 | [9] 0.044 | encorafenib -0.011 | [10] -0.028

BRD8 isoform 2 (UniProt Q9H0E9)
active: [5] 0.432
inactive: [1] 0.036 | volasertib 0.025 | epoxomicin -0.105 | [3] -0.045 | [4] 0.219 | rosiglitazone -0.018 | [6] 0.087 | [7] -0.327 | saracatinib -0.06 | sotrastaurin 0.058 | alvocidib 0.012 | Tubastatin A -0.296 | [8] 0 | defactinib -0.064 | rucaparib -0.015 | [9] -0.021 | encorafenib 0.028 | [10] 0.145

ACO2 (UniProt Q99798)
inactive: [1] 0.043 | volasertib 0.037 | [2] 0.022 | epoxomicin 0.046 | [3] -0.011 | [4] -0.115 | [5] 0.055 | rosiglitazone -0.023 | [6] -0.118 | saracatinib 0.005 | sotrastaurin -0.017 | alvocidib -0.107 | Tubastatin A -0.021 | [8] 0.016 | defactinib -0.083 | rucaparib -0.034 | [9] 0.021 | encorafenib 0.027 | [10] -0.037
active: [7] -0.344

ABHD11 (UniProt Q8NFV4)
Sequence of UniProt Q8NFV4 (Q8NFV4 whole entry, looked up): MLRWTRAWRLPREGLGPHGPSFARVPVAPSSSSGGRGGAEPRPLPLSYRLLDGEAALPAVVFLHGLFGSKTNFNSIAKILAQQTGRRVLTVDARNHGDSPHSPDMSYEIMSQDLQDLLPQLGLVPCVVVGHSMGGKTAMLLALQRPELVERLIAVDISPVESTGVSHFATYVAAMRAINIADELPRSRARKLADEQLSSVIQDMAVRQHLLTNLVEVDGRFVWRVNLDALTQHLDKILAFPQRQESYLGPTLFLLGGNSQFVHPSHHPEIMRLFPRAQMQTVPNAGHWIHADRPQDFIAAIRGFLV
inactive: [1] -0.077 | volasertib -0.127 | [2] -0.003 | epoxomicin 0.272 | [3] 0.045 | [4] 0.086 | [5] 0.007 | rosiglitazone -0.016 | [6] -0.033 | [7] -0.126 | saracatinib -0.022 | alvocidib -0.066 | Tubastatin A 0.096 | [8] 0.05 | defactinib -0.114 | rucaparib 0.02 | [9] -0.102 | encorafenib 0.004 | [10] -0.095

AFG1L (UniProt Q8WV93)
Sequence of UniProt Q8WV93 (Q8WV93 whole entry, looked up): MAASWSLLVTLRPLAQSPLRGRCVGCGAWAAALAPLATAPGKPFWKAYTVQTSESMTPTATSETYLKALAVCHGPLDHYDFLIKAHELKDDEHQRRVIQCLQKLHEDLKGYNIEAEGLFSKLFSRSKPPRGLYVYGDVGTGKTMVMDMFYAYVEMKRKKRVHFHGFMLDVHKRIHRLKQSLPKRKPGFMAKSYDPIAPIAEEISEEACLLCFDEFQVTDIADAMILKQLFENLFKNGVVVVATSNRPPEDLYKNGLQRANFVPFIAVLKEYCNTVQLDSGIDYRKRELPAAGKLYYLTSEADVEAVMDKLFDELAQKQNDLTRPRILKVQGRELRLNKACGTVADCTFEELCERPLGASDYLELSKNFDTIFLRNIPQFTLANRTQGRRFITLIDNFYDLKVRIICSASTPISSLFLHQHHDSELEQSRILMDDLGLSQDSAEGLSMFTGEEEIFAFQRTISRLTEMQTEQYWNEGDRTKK
inactive: [1] 0.047 | volasertib -0.223 | [2] 0.207 | epoxomicin 0.035 | [3] 0.017 | [5] 0.063 | rosiglitazone 0.021 | [6] -0.122 | saracatinib -0.038 | sotrastaurin -0.075 | alvocidib -0.195 | Tubastatin A -0.204 | [8] -0.011 | defactinib -0.131 | rucaparib -0.057 | [9] 0.002 | encorafenib 0.025 | [10] 0.088

ALG14 (UniProt Q96F25)
Sequence of UniProt Q96F25 (Q96F25 whole entry, looked up): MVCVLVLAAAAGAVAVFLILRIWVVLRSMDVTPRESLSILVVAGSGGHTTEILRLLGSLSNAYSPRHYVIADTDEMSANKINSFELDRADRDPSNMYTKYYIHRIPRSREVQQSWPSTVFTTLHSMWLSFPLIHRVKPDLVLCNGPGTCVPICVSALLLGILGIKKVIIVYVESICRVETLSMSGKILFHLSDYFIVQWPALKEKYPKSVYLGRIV
inactive: [1] 0.2 | volasertib 0.11 | [2] -0.077 | epoxomicin 0.382 | [3] -0.014 | [4] -0.215 | [5] 0.062 | rosiglitazone 0.016 | [6] -0.124 | [7] 0.443 | saracatinib 0.049 | alvocidib -0.14 | Tubastatin A -0.027 | [8] -0.001 | defactinib 0.091 | rucaparib -0.173 | [9] -0.022 | encorafenib 0.028 | [10] -0.002

ANK2 (UniProt Q01484)
inactive: [1] 0.049 | volasertib -0.071 | [2] -0.003 | [3] -0.1 | [4] 0.122 | [5] -0.018 | rosiglitazone 0.03 | [6] -0.128 | [7] -0.223 | saracatinib 0.24 | sotrastaurin 0.05 | alvocidib -0.013 | Tubastatin A -0.122 | [8] 0.05 | defactinib -0.057 | rucaparib -0.019 | [9] -0.095 | encorafenib -0.106 | [10] -0.041

AP4S1 (UniProt Q9Y587)
inactive: [1] -0.117 | volasertib -0.321 | [2] 0.059 | epoxomicin -0.006 | [3] -0.056 | [5] 0.027 | rosiglitazone 0.024 | [6] 0.078 | saracatinib -0.08 | sotrastaurin -0.117 | alvocidib -0.099 | [8] -0.05 | defactinib 0.059 | rucaparib 0.039 | [9] -0.072 | encorafenib 0.073 | [10] 0.008

AHCYL1 (UniProt O43865)
Sequence of UniProt O43865 (O43865 whole entry, looked up): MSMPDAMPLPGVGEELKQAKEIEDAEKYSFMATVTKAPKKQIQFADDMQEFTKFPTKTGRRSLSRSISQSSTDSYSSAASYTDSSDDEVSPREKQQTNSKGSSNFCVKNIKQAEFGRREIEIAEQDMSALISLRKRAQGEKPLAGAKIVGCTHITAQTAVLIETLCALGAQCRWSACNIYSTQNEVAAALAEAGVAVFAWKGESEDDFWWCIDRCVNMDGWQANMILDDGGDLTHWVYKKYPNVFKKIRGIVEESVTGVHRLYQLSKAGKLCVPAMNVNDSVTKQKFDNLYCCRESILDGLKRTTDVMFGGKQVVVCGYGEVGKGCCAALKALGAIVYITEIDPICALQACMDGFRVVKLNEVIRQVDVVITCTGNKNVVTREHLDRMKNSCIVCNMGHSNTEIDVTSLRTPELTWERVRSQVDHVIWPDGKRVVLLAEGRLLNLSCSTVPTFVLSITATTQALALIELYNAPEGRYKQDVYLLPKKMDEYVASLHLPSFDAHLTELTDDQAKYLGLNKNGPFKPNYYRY
inactive: [1] 0.021 | volasertib 0.036 | [2] -0.099 | epoxomicin -0.007 | [3] -0.027 | [4] -0.097 | [5] 0.018 | rosiglitazone 0.018 | [6] -0.115 | [7] -0.063 | saracatinib 0.101 | sotrastaurin 0.014 | alvocidib 0.1 | Tubastatin A -0.042 | [8] 0.182 | defactinib 0.104 | rucaparib 0.044 | [9] 0.061 | encorafenib -0.043 | [10] -0.005

ASB6 (UniProt Q9NWX5)
Sequence of UniProt Q9NWX5 (Q9NWX5 whole entry, looked up): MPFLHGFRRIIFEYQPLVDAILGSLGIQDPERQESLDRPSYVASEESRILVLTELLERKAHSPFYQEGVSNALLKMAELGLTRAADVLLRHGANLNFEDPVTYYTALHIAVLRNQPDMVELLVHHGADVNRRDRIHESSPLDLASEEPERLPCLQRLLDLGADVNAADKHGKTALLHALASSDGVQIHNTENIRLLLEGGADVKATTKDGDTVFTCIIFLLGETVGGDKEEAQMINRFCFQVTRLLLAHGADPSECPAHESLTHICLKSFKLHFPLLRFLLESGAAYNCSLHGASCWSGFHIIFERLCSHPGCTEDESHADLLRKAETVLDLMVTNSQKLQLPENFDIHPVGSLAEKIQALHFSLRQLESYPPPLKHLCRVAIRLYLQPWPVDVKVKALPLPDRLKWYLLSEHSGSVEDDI
inactive: [1] 0.047 | volasertib -0.321 | [2] 0.028 | epoxomicin -0.094 | [3] -0.016 | [4] -0.076 | [5] 0.041 | rosiglitazone 0.067 | [7] -0.083 | sotrastaurin -0.029 | [8] -0.078 | defactinib -0.033 | rucaparib 0.124 | encorafenib -0.094 | [10] 0.031

APOB (UniProt P04114)
inactive: [1] -0.235 | volasertib -0.104 | [2] -0.227 | epoxomicin -0.056 | [3] 0.004 | [4] 0.048 | [5] 0.014 | rosiglitazone 0.02 | [6] 0.116 | [7] -0.354 | saracatinib -0.139 | sotrastaurin -0.17 | alvocidib -0.014 | Tubastatin A -0.021 | [8] 0.012 | defactinib 0.05 | rucaparib -0.197 | [9] -0.364 | encorafenib 0.04 | [10] -0.005

BDH2 (UniProt Q9BUT1)
Sequence of UniProt Q9BUT1 (Q9BUT1 whole entry, looked up): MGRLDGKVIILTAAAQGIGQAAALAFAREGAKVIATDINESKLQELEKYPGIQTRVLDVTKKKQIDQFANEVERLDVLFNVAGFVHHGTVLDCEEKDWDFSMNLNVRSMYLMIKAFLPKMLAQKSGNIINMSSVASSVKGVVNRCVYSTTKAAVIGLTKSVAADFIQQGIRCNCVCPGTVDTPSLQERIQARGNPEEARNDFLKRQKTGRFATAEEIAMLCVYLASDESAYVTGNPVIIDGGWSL
inactive: volasertib -0.126 | [3] 0 | [4] 0.005 | [5] 0.367 | rosiglitazone 0.001 | [6] -0.028 | [7] -0.033 | saracatinib -0.088 | sotrastaurin 0 | alvocidib -0.177 | [8] -0.061 | defactinib -0.021 | [9] 0.015 | [10] -0.039

ATF7 isoform 6 (UniProt P17544)
active: saracatinib 0.477
inactive: volasertib -0.014 | [2] 0.041 | epoxomicin -0.028 | [3] 0.007 | [5] 0.03 | rosiglitazone -0.011 | [6] -0.06 | sotrastaurin -0.105 | alvocidib 0.026 | Tubastatin A -0.088 | [8] -0.096 | defactinib 0.063 | [9] 0.034 | [10] -0.037

BSCL2 isoform 4 (UniProt Q96G97)
inactive: volasertib 0.072 | [2] 0.093 | epoxomicin -0.05 | [3] -0.004 | [4] 0 | [5] -0.006 | rosiglitazone -0.001 | [6] -0.005 | [7] -0.057 | saracatinib -0.019 | alvocidib -0.164 | Tubastatin A 0.03 | [8] -0.025 | defactinib -0.113 | [9] -0.122 | [10] -0.071

ARHGAP25 isoform 4 (UniProt P42331)
Sequence of UniProt P42331 (P42331 whole entry, looked up): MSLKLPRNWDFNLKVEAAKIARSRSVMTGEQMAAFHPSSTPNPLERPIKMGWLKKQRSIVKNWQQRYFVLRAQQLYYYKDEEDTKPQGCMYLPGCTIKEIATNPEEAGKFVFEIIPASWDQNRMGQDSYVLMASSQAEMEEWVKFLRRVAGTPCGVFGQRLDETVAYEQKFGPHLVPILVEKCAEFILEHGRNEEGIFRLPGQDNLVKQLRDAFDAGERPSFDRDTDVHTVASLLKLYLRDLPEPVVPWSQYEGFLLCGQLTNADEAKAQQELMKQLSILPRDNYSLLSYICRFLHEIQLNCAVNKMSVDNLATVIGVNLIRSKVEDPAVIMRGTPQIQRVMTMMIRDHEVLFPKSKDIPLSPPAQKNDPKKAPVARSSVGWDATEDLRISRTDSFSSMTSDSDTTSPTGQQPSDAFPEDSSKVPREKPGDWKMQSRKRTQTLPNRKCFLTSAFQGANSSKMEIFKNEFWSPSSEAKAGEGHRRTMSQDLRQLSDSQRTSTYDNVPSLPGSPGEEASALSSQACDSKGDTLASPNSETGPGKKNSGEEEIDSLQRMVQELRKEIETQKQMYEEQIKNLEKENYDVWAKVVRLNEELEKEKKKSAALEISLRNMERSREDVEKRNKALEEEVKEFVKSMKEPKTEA
inactive: [1] -0.031 | [2] -0.031 | epoxomicin 0.083 | [3] -0.103 | [4] 0.072 | [5] 0.134 | rosiglitazone 0.088 | [6] 0.127 | [7] -0.221 | saracatinib 0.249 | alvocidib -0.128 | Tubastatin A 0.079 | [8] -0.023 | defactinib 0.02 | rucaparib 0.168 | [9] 0.131 | encorafenib 0.212 | [10] -0.212

AKNA (UniProt Q7Z591)
Sequence of UniProt Q7Z591 (Q7Z591 whole entry, looked up): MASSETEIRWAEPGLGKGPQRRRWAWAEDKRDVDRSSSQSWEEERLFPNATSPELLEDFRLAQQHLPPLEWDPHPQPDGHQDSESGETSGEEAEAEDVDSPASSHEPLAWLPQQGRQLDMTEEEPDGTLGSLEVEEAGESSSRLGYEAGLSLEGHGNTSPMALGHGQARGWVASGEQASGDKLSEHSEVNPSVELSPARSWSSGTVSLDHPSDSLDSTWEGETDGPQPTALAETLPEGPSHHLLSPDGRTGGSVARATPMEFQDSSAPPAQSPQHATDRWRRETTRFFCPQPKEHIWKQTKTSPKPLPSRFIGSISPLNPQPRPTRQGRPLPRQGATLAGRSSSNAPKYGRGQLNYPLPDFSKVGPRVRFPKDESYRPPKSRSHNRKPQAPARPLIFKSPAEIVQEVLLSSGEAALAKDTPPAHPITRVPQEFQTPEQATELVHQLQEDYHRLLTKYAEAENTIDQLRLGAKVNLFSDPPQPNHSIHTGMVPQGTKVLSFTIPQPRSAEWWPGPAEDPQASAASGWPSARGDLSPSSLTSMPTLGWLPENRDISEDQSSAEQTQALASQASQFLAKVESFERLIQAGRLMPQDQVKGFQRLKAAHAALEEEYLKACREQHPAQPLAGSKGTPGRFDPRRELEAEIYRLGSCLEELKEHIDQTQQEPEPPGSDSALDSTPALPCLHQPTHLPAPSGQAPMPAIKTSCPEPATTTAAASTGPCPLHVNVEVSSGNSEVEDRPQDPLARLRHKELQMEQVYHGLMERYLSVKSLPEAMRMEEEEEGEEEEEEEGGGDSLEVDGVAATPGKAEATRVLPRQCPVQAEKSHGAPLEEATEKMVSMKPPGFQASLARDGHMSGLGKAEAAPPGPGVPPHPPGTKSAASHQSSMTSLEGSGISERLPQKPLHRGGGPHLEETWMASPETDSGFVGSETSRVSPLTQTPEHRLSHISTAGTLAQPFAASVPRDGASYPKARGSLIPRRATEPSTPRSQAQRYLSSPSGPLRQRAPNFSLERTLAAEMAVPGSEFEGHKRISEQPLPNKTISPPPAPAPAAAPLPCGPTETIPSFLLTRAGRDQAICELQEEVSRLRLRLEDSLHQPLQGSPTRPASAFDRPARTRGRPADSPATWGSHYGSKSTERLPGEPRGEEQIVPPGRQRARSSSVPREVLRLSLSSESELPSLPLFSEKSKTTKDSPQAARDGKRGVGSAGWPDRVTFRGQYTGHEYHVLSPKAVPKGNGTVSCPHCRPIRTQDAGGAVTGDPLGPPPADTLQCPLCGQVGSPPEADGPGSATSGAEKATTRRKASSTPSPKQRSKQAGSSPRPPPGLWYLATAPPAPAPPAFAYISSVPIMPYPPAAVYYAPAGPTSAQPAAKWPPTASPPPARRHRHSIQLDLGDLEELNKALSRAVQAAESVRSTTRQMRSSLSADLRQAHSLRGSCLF
inactive: volasertib 0.015 | [3] 0.054 | sotrastaurin -0.017 | alvocidib -0.066 | [8] -0.074

AP2S1 (UniProt M0QZ21)
inactive: Tubastatin A 0.335

ADD1 isoform 4 (UniProt P35611)
inactive: epoxomicin -0.431 | [4] -0.001 | rosiglitazone -0.077 | [7] 0.086 | alvocidib 0.087
